# Measurements as given in PubChem BioAssay AID504386 (National Center for Advancing Translational Sciences (NCATS), 2011).
# Inconclusive results are not listed. Activity calls are given as the source filed them. The call rests on the fitted dose curve; in most records, active means well fitted curve in the direction sought with a large enough effect; inconclusive means small, poorly fitted or top-dose-only effect, or another doubt; inactive means no such curve, though single readings can be large or run the other way.
# Target: Runt-related transcription factor 1 (Homo sapiens) + Core-binding factor subunit beta (Homo sapiens) (UniProt Q01196+Q13951)
# Test: qHTS Assay for Compounds Blocking the Interaction Between CBF-beta and RUNX1 for the Treatment of Acute Myeloid Leukemia: SAR for Probe
# Details: AlphaScreen CBFb-His/RUNX1-biotin binding, biochemical
# Excerpt: NIH Chemical Genomics Center [NCGC] NIH Molecular Libraries Probe Production centers Network [MLPCN] MLPCN Grant: X01MH083259-01 Assay Submitter (PI): Paul Liu NCGC Assay Overview: Core Binding Factor (CBF) abnormalities are associated with 20-25% of all acute myeloid leukemias (AML), of which 5-10% are further sub classified as acute myelomonocytic leukemia with eosinophilia, also known as M4Eo in the FAB classification scheme. This subtype of leukemia is usually associated with chromosome 16 inversion (p13:q22). Chromosome 16 inversion results in formation of the fusion oncogene CBFB-MYH11, which encodes the fusion protein CBF-beta-SMMHC. […] It has been hypothesized that the interference of CBF-beta and RUNX1 binding could have therapeutic implications for patients with CBF mediated leukemias. […]
# NCGC Assay Protocol Summary: Step, Parameter, Description (1) Reagent, 3 uL CBFb-His/RUNX1-biotin mix incubated together for 20 minutes at room temperature (30 nM each) (2) Compound or control, 23 nL compound stock solution (3) Incubation, 15 minutes at Room temperature (4) Reagent, 1 uL 50 ng each of beads (Nickel beads and streptavidin beads) (5) Incubation, 90 minutes at Room temperature (6) Detection, […], Envision reader in AlphaScreenTM mode Keywords: MLSMR, MLPCN, NIH Roadmap, qHTS, NCGC, Core binding factor, CBF, CBF-beta, Acute myeloid leukemia
# Sequence of Runt-related transcription factor 1 (Homo sapiens) + Core-binding factor subunit beta (Homo sapiens) (Q01196 whole entry, looked up): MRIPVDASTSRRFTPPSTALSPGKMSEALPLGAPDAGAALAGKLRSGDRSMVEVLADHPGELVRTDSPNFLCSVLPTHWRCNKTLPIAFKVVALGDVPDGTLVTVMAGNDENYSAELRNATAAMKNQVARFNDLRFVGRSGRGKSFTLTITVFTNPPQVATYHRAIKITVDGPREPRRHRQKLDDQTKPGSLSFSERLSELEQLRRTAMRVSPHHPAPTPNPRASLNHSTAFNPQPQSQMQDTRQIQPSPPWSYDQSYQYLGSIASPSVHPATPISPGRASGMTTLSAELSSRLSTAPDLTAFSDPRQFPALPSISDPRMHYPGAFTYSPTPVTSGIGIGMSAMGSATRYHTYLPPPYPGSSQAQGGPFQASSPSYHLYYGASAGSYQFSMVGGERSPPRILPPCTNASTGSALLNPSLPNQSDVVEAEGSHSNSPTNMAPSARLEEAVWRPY
# Sequence of Runt-related transcription factor 1 (Homo sapiens) + Core-binding factor subunit beta (Homo sapiens) (Q13951 whole entry, looked up): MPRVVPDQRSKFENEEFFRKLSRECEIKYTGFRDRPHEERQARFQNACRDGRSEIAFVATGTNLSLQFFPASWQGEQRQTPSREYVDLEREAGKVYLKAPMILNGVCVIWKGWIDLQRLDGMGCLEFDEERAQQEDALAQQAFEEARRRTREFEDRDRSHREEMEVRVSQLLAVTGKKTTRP
row,Compound,Potency
1,CCN(CC)CCN1C(=O)CN=C(c2ccccn2)c2cc(Cl)ccc21,21.7 µM (active)
2,CN1C(=O)CN=C(c2ccc[nH]2)c2cc(Cl)ccc21 (tested in a mixture with another compound),109 µM (active)
